# Hits are enriched below; roughly 2.9% of the tested compounds scored in any of these assays.
# PME-1 primary – blocks human protein phosphatase methylesterase 1 | recombinant PME-1, FP-Rh probe fluorescence polarization | Q9Y570 | inhibition, % at 5.9 µM | AID 2130 | hit rate 0.53% among 320,000;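 active means inhibition above the campaign mean of all compounds plus 3 SD, cut at about 26% in these data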;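 further: competitive labeling of PME-1 active site by serine hydrolase directed probe; 0% = PME-1 with DMSO and 100% = wells lacking PME-1 enzyme; inhibitors block probe labeling so polarization falls and inhibition rises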
# PAFAH1B2 FP inh – PAFAH1B2 (human) inhibition; P68402; recombinant PAFAH1B2, FP-rhodamine activity probe, fluorescence polarization; inhibition, % at 3.39 µM; hit rate 1.2% among 340,000;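 active means inhibition above the mean of all tested compounds plus 3 SD, cut at about 24% in these data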;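 further: 0% = enzyme with DMSO and 100% = wells lacking PAFAH1B2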
# pPAFAH inh – pPAFAH (human) enzyme inhibition. Q13093. recombinant pPAFAH, FP-rhodamine probe fluorescence polarization. inhibition, % at 3.39 µM. hit rate 1.5% among 330,000;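 active means inhibition above the mean inhibition across the screen plus 3 SD, cut at about 25% in these data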;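 further: inhibitors block binding of the rhodamine activity-based probe so polarization drops; 0% = enzyme with DMSO and 100% = wells lacking pPAFAH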
# Target sequence (Q13093 whole entry, looked up): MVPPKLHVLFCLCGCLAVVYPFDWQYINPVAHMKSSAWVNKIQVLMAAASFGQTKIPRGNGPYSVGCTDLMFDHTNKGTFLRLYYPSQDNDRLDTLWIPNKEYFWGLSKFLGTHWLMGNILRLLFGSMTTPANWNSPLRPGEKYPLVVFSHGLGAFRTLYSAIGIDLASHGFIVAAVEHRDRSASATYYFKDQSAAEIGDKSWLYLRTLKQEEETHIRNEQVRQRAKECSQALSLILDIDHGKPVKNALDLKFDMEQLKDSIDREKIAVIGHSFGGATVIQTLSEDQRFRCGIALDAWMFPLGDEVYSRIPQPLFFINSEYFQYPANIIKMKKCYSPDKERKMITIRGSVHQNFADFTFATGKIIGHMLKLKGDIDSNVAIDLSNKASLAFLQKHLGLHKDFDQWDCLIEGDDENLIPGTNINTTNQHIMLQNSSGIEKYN
# Fam108B counter – blocks mouse Fam108B hydrolase in RBBP9 counter-screen; recombinant Fam108B, FP-Rh probe fluorescence polarization; inhibition, % at 9.51 µM; hit rate 0.33% among 300,000; AID 1947;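 active means inhibition above the screen mean inhibition plus 3 SD, computed separately per campaign, cut at about 18% in these data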;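 further: inhibitors lower polarization as less probe binds the enzyme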
# PAFAH1B3 FP inh – PAFAH1B3 (human) inhibition; Q15102; recombinant PAFAH1B3, FP-rhodamine probe, fluorescence polarization; inhibition, % at 3.39 µM; hit rate 0.28% among 340,000; AID 492972;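 active means inhibition above the screen-wide average of all tested compounds plus 3 SD, cut at about 25% in these data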;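 further: 0% = enzyme with DMSO only and 100% = wells lacking PAFAH1B3 protein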
# PAFAH2 inh – PAFAH2 (human) inhibition; AID 492956; Q99487; recombinant PAFAH2, FP-rhodamine activity probe, fluorescence polarization; inhibition, % at 3.39 µM; hit rate 0.99% among 340,000;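 active means inhibition above the mean over all tested compounds plus 3 SD, cut at about 30% in these data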;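 further: inhibitors block probe labeling of enzyme so polarization drops; 0% = enzyme with DMSO and 100% = wells lacking PAFAH2 protein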
# pPAFAH confirm – pPAFAH (human) inhibition, confirmed; shares compounds with pPAFAH inh; recombinant pPAFAH, FP-Rh probe fluorescence polarization; inhibition, % at 3.39 µM; hit rate 72% among 2,300; AID 463230;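 active means mean inhibition of the triplicate above the hit cutoff set for the earlier primary screen, cut at about 25% in these data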;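 further: 0% = enzyme with DMSO and 100% = wells lacking pPAFAH enzyme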
# * = called active by the depositor; x = not tested or not shown.
SMILES,PME-1 primary,PAFAH1B2 FP inh,pPAFAH inh,Fam108B counter,PAFAH1B3 FP inh,PAFAH2 inh,pPAFAH confirm
COc1cccc(N2CC(C(=O)Nc3nnc(SCCC4OCCO4)s3)CC2=O)c1 (stereo unspecified),7,-3,7,0,-3,-1,x
CCOC(=O)c1c(N)sc(=S)c2c1CCC2,7,5,49*,9,18,28,16
Cc1cc(NC(=O)Cc2cccs2)no1,14,2,54*,12,10,35*,12
CC(=O)Oc1cc2cccc(OC(C)=O)c(=O)c2c(OC(C)=O)c1OC(C)=O,6,45*,91*,5,46*,88*,34*
Cc1cccc(S(=O)(=O)Nc2ccc(-c3cn4ccccc4n3)cc2)c1,-2,2,35*,-5,2,12,22
Cc1ccc(O)c(CP(=O)(c2ccccc2)c2ccccc2)c1,5,-2,10,2,-3,-1,x
Cn1cccc1/C=N/N1CCN(Cc2cccc3ccccc23)CC1,-2,-1,46*,0,-2,13,3
C=CCn1c(SCC(=O)c2ccc(O)c(O)c2)nnc1-c1cccnc1,-3,4,50*,4,7,24,19
CC(=O)c1ccc(NC(=O)C2C3C=CC(C3=C(c3ccccc3)c3ccccc3)C2C(=O)O)cc1 (stereo unspecified),-5,23,6,-5,5,-6,x
NC(=O)NCCCC(=O)NCC(c1ccccc1Cl)c1c[nH]c2ccccc12 (stereo unspecified),1,-3,5,2,-1,-3,x
CC(C)Oc1ccc(CNCCC2(C(C)C)CCOC(C)(C)C2)cc1 (stereo unspecified),-2,1,57*,4,2,-7,5
Cc1cc(C(=O)COc2ccccc2C(N)=O)c(C)n1C,1,0,-4,-4,8,-5,x
O=C(C1=C(O)C(=O)N(c2nc3ccc(Cl)cc3s2)C1c1ccco1)c1ccco1 (stereo unspecified),-2,7,49*,x,12,28,38*
O=C(NCC(=O)N1CCOCC1)c1ccc(Cl)cc1,-7,-2,4,-2,-1,5,x
O=S(=O)(Nc1ccc(Cl)cc1)c1ccc(N2CCOCC2)c(NC(=S)NCCN2CCOCC2)c1,2,-1,58*,0,2,7,59*
O=C(Oc1ccc(-c2ccccc2)cc1)N1CCCCC1,10,6,44*,-1,3,0,81*
CCN(CC)C(=O)Cn1cc(S(=O)(=O)CC(=O)NCCc2ccccc2)c2ccccc21,-4,10,-8,-3,-4,6,x
Nc1c(N)c2ccccc2oc1=O,-1,5,0,4,1,4,x
OCCNc1c2ccccc2nc2c(F)c(F)c(F)c(F)c12,9,1,6,5,14,1,x
CCOc1ccc(S(=O)(=O)N(CC(=O)N2CCC(C(N)=O)CC2)c2ccc(F)cc2)cc1,3,4,10,-4,4,4,x
CN(C)c1ccc(NC2=C([N+](=O)[O-])CS(=O)(=O)C2)cc1,-6,2,39*,0,12,3,7
O=C(COC(=O)CNC(=O)c1ccccc1)Nc1ccc(F)c([N+](=O)[O-])c1,0,-1,37*,-1,6,1,5
N#Cc1ccc(OCC(=O)OCC(=O)c2ccccc2)cc1,x,7,20,x,12,-5,x
O=C(Nc1nc2ccsc2c(=O)s1)c1ccco1,2,x,2,-2,x,x,x
C[C@@H]1O[C@@H](O[C@H]2[C@H](O)[C@@H](O)[C@H](Oc3c(-c4ccc(O)c(O)c4)oc4cc(O)cc(O)c4c3=O)O[C@@H]2CO)[C@H](O)[C@H](O)[C@H]1O,-12,2,1,x,9,-2,x
SMILES,PME-1 primary,PAFAH1B2 FP inh,pPAFAH inh,Fam108B counter,PAFAH1B3 FP inh,PAFAH2 inh,pPAFAH confirm
C[C@@H]1CN([C@H](C)CO)C(=O)c2cc(NC(=O)Nc3ccc(C(F)(F)F)cc3)ccc2O[C@H]1CN(C)C(=O)Nc1ccc(F)cc1,x,-32,x,x,-66,-104,x
Cc1ccc(Nc2ccc(N)cc2S(=O)(=O)O)cc1,-1,8,50*,8,7,11,5
Cc1cc(Br)c(S(=O)(=O)NCc2cccnc2)cc1C,0,8,49*,0,13,-12,5
CSc1nc(NCCN(C)C)c2sc3nc(-c4ccco4)c4c(c3c2n1)CCC4,x,3,x,x,-2,2,x
C=C(C)Cn1c(=O)c2c(nc3n2CC(C)CN3Cc2ccccc2)n(C)c1=O (stereo unspecified),5,3,-1,1,12,5,x
O=S(=O)(Nc1ccc(N=Nc2ccccc2)cc1)c1ccccc1,-1,4,67*,1,10,10,70*
CCOC(=O)[C@@H]1[C@H]2COc3ccccc3[C@H]2N2C(=O)N(c3cccc(C)c3)C(=O)[C@]12C,x,5,-5,x,2,0,x
O=c1oc2ccccc2c2oc3cc(O)c(O)cc3c12,3,-1,73*,16,9,34*,81*
CCCSC1=N/C(=C\C=C\c2ccco2)C(=O)S1,0,9,45*,6,11,45*,13
Cn1cccc1/C=N/NC(=O)c1cc2ccccc2cc1O,23,12,51*,5,21,5,9
COc1ccc(NS(=O)(=O)c2ccc(O)c(NC(=O)c3cc4c(C)nn(-c5ccc(F)cc5)c4s3)c2)cc1,-50,-15,36*,-23,-37,-18,29*
CCOC(=O)c1c(C)[nH]c(C(=O)OCC(=O)c2ccccc2)c1C,-13,5,4,-1,2,0,x
Cc1ccc(NC(=O)COC(=O)c2ccc(-n3cnnn3)cc2)c(Br)c1,-6,-1,1,x,-7,10,x
CN1CCN(C(=O)c2cc3sc4ccccc4c3s2)CC1,-5,x,52*,0,x,x,7
COc1ccc(CNC(=O)c2ccc(S(=O)(=O)N3CC(C)CC(C)C3)cc2)cc1OC (stereo unspecified),x,0,x,x,-4,5,x
CCOC(=O)c1c(-c2ccc(C)o2)csc1NC(=O)CN1CCCCC1,-4,-3,5,-5,3,-1,x
N/C(=N\OC(=O)CSc1ccccc1)c1ccccn1,0,24,-3,2,-2,6,x
CCc1ccc(NS(=O)(=O)c2ccc3c(c2)oc(=O)n3C)cc1,5,6,58*,1,5,1,47*
N#CCC(=O)Nc1ccc(C(=O)OCC(=O)Nc2ccccc2Sc2ccccc2)cc1,34*,x,71*,6,x,x,6

# Source: PubChem BioAssay
